The values that follow come from PubChem BioAssay (NCI).

Several values for one entry are separate records, joined by “and”; a condition that tells them apart may be missing. Equal values may be shown once. About 83,000 compounds went through this panel and 20% of them were active in at least one assay; those are over-represented in the sample as a whole.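 Percent growth is the endpoint: 0 to 100 indicates growth inhibition (40 means 60% inhibition), 0 means no net growth, and negative values indicate cell death.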 A number with no mark means an inactive call. Activity calls are given as the source filed them. Rule for the calls: active = growth percent below 10; inactive = the rest.

Among the test systems are SK-MEL-2 melanoma; EKVX NSCLC; SN12C renal; UO-31 renal; TK-10 renal; ACHN renal; CAKI-1 renal; A498 renal; CCRF-CEM leukemia; MOLT-4 leukemia.
Common to all, as to test: NCI-60 one-dose screen, 48 h (100 = growth as untreated, 0 = no growth, -100 = all killed)
Common to all, as to details: 10 µM unless noted

In the case of `CCCCNC(=O)c1ccccc1C`, the growth was 100% with SK-MEL-2 melanoma; 94.9% with EKVX NSCLC; 98.5% in the test on SN12C renal; 94.4% in the test with UO-31 renal; 97.5% with TK-10 renal; 104% in the test with ACHN renal. For the same compound, the growth is 96.5% in the test on CAKI-1 renal, 126% in the test on A498 renal, 99.7% with CCRF-CEM leukemia and 98.5% with MOLT-4 leukemia.

Turning to `COc1ccc(/C=C/C(=O)O)cc1OC`, the growth is 108% and 101% in the test on SK-MEL-2 melanoma; 106% and 103% in the test with EKVX NSCLC; 101% and 105% in the test on SN12C renal; 100% and 97.5% with UO-31 renal; 102% and 92.5% with TK-10 renal; 104% and 112% in the test on ACHN renal. Further, the growth with CAKI-1 renal was 101%; in the test with A498 renal, 104%; in the test with CCRF-CEM leukemia, 98.1%; with MOLT-4 leukemia it was 104% and 108%.

In the case of `CC1(C)CC(=O)NC1=O`, the growth was 99.2% in the test with SK-MEL-2 melanoma; 103% in the test on EKVX NSCLC; 101% in the test with SN12C renal; 87.1% in the test with UO-31 renal; 91.8% with TK-10 renal; 98.2% in the test with ACHN renal. Further, the growth in the test with CAKI-1 renal was 93.5%; in the test with A498 renal it was 81.5%; with CCRF-CEM leukemia, 95.6%; with MOLT-4 leukemia it was 107%.

For `Cc1cc2ccccc2c2cc3ccccc3cc12`, the growth was 92.6% with SK-MEL-2 melanoma; 82.7% in the test on EKVX NSCLC; 98.3% in the test with SN12C renal; 78.8% in the test with UO-31 renal; 98.8% in the test with TK-10 renal; 92.8% with ACHN renal. Besides, the growth was 88.8% in the test on CAKI-1 renal, 88.5% with A498 renal, 97% with CCRF-CEM leukemia and 65.6% in the test on MOLT-4 leukemia.

In the case of `Nc1ccccc1SC1CC(=O)N(c2ccc(I)cc2)C1=O` (configuration not stated), the growth was 86.9% with SK-MEL-2 melanoma; 90.6% in the test with EKVX NSCLC; 91.8% with SN12C renal; 86.8% with UO-31 renal; 106% with TK-10 renal; 86% with ACHN renal. Further, the growth in the test with CAKI-1 renal is 81.7%; in the test with A498 renal it was 108%; with CCRF-CEM leukemia, 89.7%; in the test with MOLT-4 leukemia, 81.5%.

For `CC(=O)Oc1cc(C(C)C)c(OCCN(C)C)cc1C`, the growth is 116% and 119% in the test with SK-MEL-2 melanoma; 107% with EKVX NSCLC; 96.7% and 97.6% in the test with SN12C renal; 94.2% and 97.3% in the test with UO-31 renal; 112% and 121% with TK-10 renal; 99.4% with ACHN renal. Also, the growth in the test with CAKI-1 renal was 91.9% and 95.3%; with A498 renal, 98.3% and 97.4%; in the test with CCRF-CEM leukemia, 113% and 99.6%; with MOLT-4 leukemia, 117% and 105%.

With `Nc1ccc(Cl)c(S(=O)(=O)O)c1`, the growth in the test on SK-MEL-2 melanoma is 88.2%; with EKVX NSCLC it was 106%; with SN12C renal it was 96.6%; with UO-31 renal it was 77.9%; in the test on TK-10 renal it was 98.5%; in the test with ACHN renal, 97.2%. The growth in the test with CAKI-1 renal was 95.2%; with A498 renal it was 84%; in the test with CCRF-CEM leukemia it was 106%; in the test on MOLT-4 leukemia, 109%.

In the case of `O=c1[nH]c(=S)[nH]n1C(=S)n1[nH]c(=S)[nH]c1=O`, the growth was 106% with SK-MEL-2 melanoma; 105% in the test on EKVX NSCLC; 101% in the test with SN12C renal; 80.5% in the test with UO-31 renal; 106% with TK-10 renal; 99.3% with ACHN renal. Also, the growth in the test with CAKI-1 renal was 94.8%; with A498 renal it was 109%; with CCRF-CEM leukemia it was 93.6%; in the test with MOLT-4 leukemia it was 112%.

In the case of `COc1ccc(/C=N/NC(N)=S)cc1`, the growth is 97.5% in the test on SK-MEL-2 melanoma; 64.1% in the test on EKVX NSCLC; 96.1% in the test with SN12C renal; 76.4% with UO-31 renal; 104% with TK-10 renal; 101% with ACHN renal. Further, the growth in the test with CAKI-1 renal is 93.3%; in the test on A498 renal, 73.4%; in the test on CCRF-CEM leukemia it was 69.1%; in the test on MOLT-4 leukemia, 136%.

Regarding `O=C(O)C#Cc1ccc(Cl)cc1`, the growth was 98.4% in the test with SK-MEL-2 melanoma; 104% in the test on EKVX NSCLC; 98.4% with SN12C renal; 95.6% in the test with UO-31 renal; 109% in the test on TK-10 renal; 103% in the test on ACHN renal. Further, the growth in the test with CAKI-1 renal was 95.4%; in the test on A498 renal, 73.1%; in the test on CCRF-CEM leukemia, 103%; in the test on MOLT-4 leukemia, 87.5%.

Take `C/C(=C\c1ccccc1)C(O)C(=O)c1nc2ccc([N+](=O)[O-])cc2[nH]c1=O` (configuration not stated): the growth is 93.6% in the test with SK-MEL-2 melanoma; 92.6% in the test on EKVX NSCLC; 90% in the test on SN12C renal; 74.4% with UO-31 renal; 109% in the test with TK-10 renal; 81% in the test with ACHN renal. Besides, the growth with CAKI-1 renal was 96%; in the test on A498 renal it was 110%; with CCRF-CEM leukemia, 74.8%; in the test on MOLT-4 leukemia, 91%.

In the case of `CC(C)(C)C1CCC(=NO)CC1` (configuration not stated), the growth with SK-MEL-2 melanoma was 94.5%; with EKVX NSCLC, 102%; in the test on SN12C renal, 103%; with UO-31 renal, 71.7%; with TK-10 renal it was 108%; in the test with ACHN renal it was 105%. For the same compound, the growth in the test on CAKI-1 renal is 97.2%; in the test on CCRF-CEM leukemia, 99.8%; in the test with MOLT-4 leukemia it was 123%.

Regarding `COc1cc(Cl)ccc1C`, the growth in the test on SK-MEL-2 melanoma is 30.3%; in the test on EKVX NSCLC, 109%; in the test with SN12C renal it was 72.7%; in the test with UO-31 renal it was 67.1%; with TK-10 renal, 90.5%; in the test on ACHN renal it was -8.72% (active). Also, the figures for the growth with CAKI-1 renal, with CCRF-CEM leukemia and in the test with MOLT-4 leukemia were 54.7%, 91.9% and 81.7%, respectively.

Take `COc1cc(NCCCCCNC(C)C)c2ncccc2c1`: the growth with SK-MEL-2 melanoma is 93.1% and 66.7%; with EKVX NSCLC, 95.5% and 105%; in the test on SN12C renal, 93.5% and 83.6%; with UO-31 renal, 59.7% and 45.4%; with TK-10 renal, 91.9% and 90.1%; with ACHN renal, 100% and 90.5%. Also, the growth with CAKI-1 renal is 91.6% and 92.5%; in the test on CCRF-CEM leukemia it was 106% and 117%; in the test on MOLT-4 leukemia it was 104% and 88%.

Regarding `COc1ccc(CCn2cnn3c(=O)c4ccccc4nc3c2=O)cc1OC`, the growth in the test with SK-MEL-2 melanoma was 107% and 118%; with EKVX NSCLC, 106%; in the test on SN12C renal, 107% and 101%; with UO-31 renal, 93.3% and 91.9%; in the test on TK-10 renal, 114% and 106%; with ACHN renal, 101% and 109%. The growth was 111% and 97.8% in the test on CAKI-1 renal; 90.6% and 129% with A498 renal; 97.6% with CCRF-CEM leukemia; 102% and 112% with MOLT-4 leukemia.
